# BaF3 parental: reduces parental Ba/F3 cell viability, JAK2V617F counter-screen. 220,000 tested, 1.1% active. AID 1486. CellTiter-Glo ATP luminescence. inhibition, % at 5.6 µM;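 active = inhibition above a per-campaign cutoff, the mean inhibition of all tested compounds plus 3 SD, cut at about 27% in these data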;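 also: 0% = DMSO wells and 100% = JAK Inhibitor I control wells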
# APP 5UTR inh: APP translation inhibition | inhibition, % at 2 µM | 190,000 tested, 0.82% active | SH-SY5Y APP 5'UTR-luciferase reporter, luminescence | AID 1285;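 active = inhibition above a set limit, derived from the sample mean plus 3 SD, cut at about 45% in these data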
# IEC-6 cytotox: IEC-6 cytotoxicity, counter-screen for KLF5 inhibitors; luminescence viability; inhibition, % at 5 µM; 290,000 tested, 0.78% active; AID 1825; in the data active = inhibition above about 22%;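 also: 0% = plate median of test compound wells and 100% = cytotoxic reference compound wells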
# Ba/F3 V617F tox: lowers viability of Ba/F3 cells expressing EpoR and JAK2V617F | inhibition, % at 5.6 µM | ATP luminescence | 220,000 tested, 1.1% active | AID 1446;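 active = inhibition above the campaign mean plus 3 SD over all tested compounds, cut at about 24% in these data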;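 also: cytokine-independent growth of Ba/F3 cells driven by EpoR plus mutant JAK2; 0% = DMSO-treated cells and 100% = JAK inhibitor I control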
# KLF5 inhibitor: inhibitors of KLF5 expression | AID 1700 | 290,000 tested, 0.23% active | inhibition, % at 5 µM | DLD-1 KLF5 promoter-luciferase reporter, luminescence;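 active = inhibition above a per-plate limit of that plate's mean compound inhibition plus 3 SD, cut at about 60% in these data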;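 also: 0% = DMSO wells and 100% = LY294002 at 200 µM; higher means less KLF5 promoter-driven luciferase light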
# Active calls of the source: *; / = not tested or not shown. Compounds with a hit are over-represented: about 1.8% of the library has one in this group of screens.
SMILES,BaF3 parental,APP 5UTR inh,IEC-6 cytotox,Ba/F3 V617F tox,KLF5 inhibitor
COc1ccc(C(=O)Nc2cc(C(F)(F)F)ccc2Cl)cc1OC,2,6,-1,-3,0
O=C(Nc1ccc(Cl)cc1)Nc1csc([N+](=O)[O-])c1,72*,/,5,30*,-16
O=C1C(NS(=O)(=O)c2ccc(Br)cc2)=C(N2CCCCC2)C(=O)c2ccccc21,/,/,1,/,-36
COc1ccc(CCNC(=O)C(=O)NCC2OCCN2S(=O)(=O)c2cccs2)cc1 (stereo unspecified),/,/,1,/,-15
CC1(C)N=C(N)N=C(N)N1c1ccc(F)cc1F,36*,-17,3,29*,11
COc1ccc(NC(=O)CN2C(=O)CSC(C)C2=O)c(OC)c1 (stereo unspecified),30*,-6,-12,-2,-5
COC(=O)c1ccccc1NC(=O)Cn1c(-c2nonc2N)nc2ccccc21,50*,95*,35*,50*,-29
CCCC(=O)Nc1cc(OC)c(C(=O)OC)cc1Cl,2,-3,-2,0,-1
O=S(=O)(c1ccc(Cl)c(Cl)c1)c1snnc1-c1ccccc1,42*,95*,2,58*,19
COC(=O)c1[nH]c2c(c1C)C(=O)CC(c1cc(OC)ccc1OC)C2 (stereo unspecified),5,0,6,3,5
Cc1ccnc(NC(=O)C2COc3ccccc3O2)c1 (stereo unspecified),85*,-130,8,7,-113
Cc1c(Br)c([N+](=O)[O-])nn1CC(=O)Nc1ccc(Cc2ccncc2)cc1,1,-3,2,-1,-9
O=C(C[n+]1ccccc1)N1c2ccccc2Sc2ccccc21,11,5,6,3,-13
Cc1c(N/N=C(\C#N)C(=O)c2ccc(Cl)cc2)c(=O)n(-c2ccccc2)n1C,62*,73*,20,31*,31
CC(/C=N/NC(=O)c1cc(-c2ccncc2)nc2ccccc12)=C\c1ccco1,0,88*,-6,-3,-21
CCCCC[n+]1cccc2c3ccccc3ccc21,77*,16,14,100*,49
Cc1nc(C)n(C(C)CNC(=O)c2ccco2)n1 (stereo unspecified),/,/,1,/,-19
COC(=O)CSC1=C(C#N)C(c2ccc(F)cc2)CC(=O)N1 (stereo unspecified),43*,-28,5,2,3
CSCCCN1CCCC(CO)(Cc2ccccc2F)C1 (stereo unspecified),/,/,-8,/,-29
Cc1nnc(SCC(=O)NNC(=O)c2ccc(Br)cc2)n1C,7,10,4,1,11
CCN(CC)c1ccc(NC2CC(=O)N(CCc3ccc(OC)cc3)C2=O)cc1 (stereo unspecified),1,/,-2,2,-2
Cc1ccc(NC(=O)C2CCCN(S(=O)(=O)c3cccnc3)C2)c(C)c1 (stereo unspecified),/,/,-5,/,-21
COc1ccccc1N=c1oc2cc(O)ccc2cc1C(N)=O,34*,-5,21,32*,-57
COc1ccc(C(=O)/C(C#N)=N/Nc2ccc([N+](=O)[O-])cc2)cc1,7,92*,18,0,4
Cc1cc(NC(=O)COc2cccc([N+](=O)[O-])c2)no1,/,/,-1,/,0
SMILES,BaF3 parental,APP 5UTR inh,IEC-6 cytotox,Ba/F3 V617F tox,KLF5 inhibitor
CC(=O)OC(COC1C[C@@H]2CC[C@@]1(C)C2(C)C)C[N+]1(C)CCCCC1 (stereo partly specified),39*,/,-1,1,-1
O=C(N/N=C/c1ccc([N+](=O)[O-])o1)c1cc(-c2ccncc2)nc2ccccc12,4,0,-5,-1,-1
CCN(CC)c1ccc(/C=C2/SC(=O)N(C(C)C)C2=O)o1,8,92*,0,5,10
CCCOc1ccc(/C=N/NC(=S)Nc2ccccc2[N+](=O)[O-])c(O)c1,4,46*,-1,-3,35
N=c1n(Cc2ccc(Cl)cc2)c2ccccc2n1CC(O)COc1ccccc1 (stereo unspecified),36*,-6,-5,12,-3
COc1ccc(NC(=O)c2oc3ccccc3c2NC(=O)c2ccco2)cc1,35*,6,-5,-2,-19
COCCCNC1=C(Cl)C(=O)c2ccccc2C1=O,3,/,21,1,-25
S=c1nc[nH]c2c1ncn2C1CCCO1 (stereo unspecified),44*,/,78*,63*,8
Cc1cc[n+](C(C)C(=O)c2ccc(-c3ccccc3)cc2)cc1 (stereo unspecified),66*,0,-5,81*,-21
N#Cc1c(-c2ccccc2)c(-c2ccccc2)nn(CC(=O)NNC(=O)Nc2ccccc2)c1=O,43*,3,16,20,24
COC(=O)c1ccc(OC(C)C(=O)c2ccc(C)cc2)cc1 (stereo unspecified),6,-6,-5,0,-31
Cc1nc2ccc([N+](=O)[O-])cc2nc1C,2,-4,14,5,-14
COc1cc(CCC(=O)OCC(=O)Nc2ccc3c(c2)OCO3)cc(OC)c1OC,/,/,5,/,-24
O=C(c1ccc2c(=O)n(-c3ccccc3)c(=S)[nH]c2c1)N1CCCCC1,64*,-2,1,45*,-21
CC(C)[C@@H](C(=O)NC1CCN(Cc2ccccc2)CC1)N1C(=O)N2CCc3c([nH]c4ccccc34)[C@@]2(C)C1=O,/,/,-7,/,-11
CC(C)(C)CC(=O)NCCCCCCNC(=O)CC(C)(C)C,5,-7,2,1,-27
CN=c1scc(-c2ccccc2F)n1/N=C(\C)c1cccnc1,38*,-186,3,6,-56
CCN(CC)S(=O)(=O)c1cccc(C(=O)N/N=C/c2cc(OC)c(O)c(OC)c2)c1,7,-11,-1,0,-10
O=C(CCNC(=O)Cn1ccc2ccccc2c1=O)NCc1ccc(F)cc1Cl,7,2,-1,5,-15
CCCC[n+]1c2ccccc2cc2ccccc21,/,/,-5,/,-26
COc1ccc(CNC(=O)CN(C(=O)c2snc(C(N)=O)c2N)c2ccc(OC)c(OC)c2)cc1,/,/,-1,/,-10
COC(=O)c1ccc(NC(CC(C)C)C(=O)OC)c([N+](=O)[O-])c1 (stereo unspecified),5,-1,1,1,1
O=S(=O)(C/C(=C/CO)S(=O)(=O)c1ccccc1)c1ccccc1,100*,80*,96*,101*,27
COc1ccc(-n2c(-c3ccc(Br)cc3)c[n+]3c2CCC3)cc1,66*,7,-1,81*,-1
Cc1ccc2cc3c(N)c4c(C)ccc(C)c4nc3nc2c1,5,56*,6,5,-2
SMILES,BaF3 parental,APP 5UTR inh,IEC-6 cytotox,Ba/F3 V617F tox,KLF5 inhibitor
CN1/C(=C/c2cc[n+](C)c3ccccc23)C=Cc2ccccc21,63*,2,-2,76*,11
COC(=O)C(Cc1ccc(OC(=O)c2ccc(Cl)cc2)cc1)N1Cc2ccccc2C1=O (stereo unspecified),96*,-48,4,2,-45
Cc1ccc(Oc2c(F)c(F)nc(N3CCCC3)c2F)cc1,2,-1,-7,0,-27
CCc1ccccc1NC(=S)NN,3,92*,-1,0,-4
COc1ccc(C(=O)Nn2c(C)nc3ccccc3c2=O)cc1[N+](=O)[O-],/,/,4,/,-14
O=C(NC1CCCC1)c1cc(COc2ccc3ncccc3c2)on1,44*,/,3,36*,-33
COc1ccc(C)cc1N=Nc1ccc(O)c2ncccc12,1,68*,0,0,6

# Assay outcomes deposited in PubChem BioAssay by several laboratories.
